Reference: publication PMC4081100, “A DNA-binding-site landscape and regulatory network analysis for NAC transcription factors in Arabidopsis thaliana”

How the values were obtained:
Assay in all cases: universal protein binding microarray (PBM); transcription factors of Arabidopsis thaliana; high values mean tight binding
Conditions in all cases: protein: recombinant; tags: GST; chain copies: 2; dsDNA, one strand shown
GST-ANAC092(1-176) = biological target: T1, GST-ANAC092(1-176) (Arabidopsis thaliana, UniProt Q9FKA0 1-176)
T1 sequence: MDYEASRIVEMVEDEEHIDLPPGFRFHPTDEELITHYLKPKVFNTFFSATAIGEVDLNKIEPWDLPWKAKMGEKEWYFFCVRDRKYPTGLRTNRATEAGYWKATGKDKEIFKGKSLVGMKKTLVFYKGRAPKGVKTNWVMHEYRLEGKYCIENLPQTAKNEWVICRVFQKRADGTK
Procedure, shortened: (§1)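 GST-tagged NAC-domain, full-length or DNA-binding-domain proteins were induced in cells, with zinc acetate added for zinc-finger proteins. They were purified on glutathione–Sepharose 4B and quantified by A280 or anti-GST western blot. Each was applied at 200 to 500 nM final, in duplicate, to custom all-10-mer Agilent 4 × 180K arrays made double-stranded by primer extension, with gapped and ungapped 8-mers scored. Binding is the normalised enrichment score (E-score).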

GST-ANAC019 NAC domain = biological target: T2, GST-ANAC019 NAC domain (Arabidopsis thaliana, UniProt Q9C932 14-162)
T2 sequence: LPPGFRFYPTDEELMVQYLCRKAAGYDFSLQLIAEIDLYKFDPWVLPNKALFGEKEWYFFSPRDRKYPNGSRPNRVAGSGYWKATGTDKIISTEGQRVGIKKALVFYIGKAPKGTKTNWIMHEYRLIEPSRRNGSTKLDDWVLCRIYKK
Procedure, shortened: as §1

GST-ANAC055(1-171) = biological target: T3, GST-ANAC055(1-171) (Arabidopsis thaliana, UniProt Q9LDY8 1-171)
T3 sequence: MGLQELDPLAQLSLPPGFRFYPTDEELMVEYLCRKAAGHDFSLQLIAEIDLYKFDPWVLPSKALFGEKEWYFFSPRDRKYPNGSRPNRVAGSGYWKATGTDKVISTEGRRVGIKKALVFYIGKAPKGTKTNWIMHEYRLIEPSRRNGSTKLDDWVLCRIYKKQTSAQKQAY
Procedure, shortened: as §1

GST-ATAF1 NAC domain = biological target: T4, GST-ATAF1 NAC domain (Arabidopsis thaliana, UniProt Q39013 7-158)
T4 sequence: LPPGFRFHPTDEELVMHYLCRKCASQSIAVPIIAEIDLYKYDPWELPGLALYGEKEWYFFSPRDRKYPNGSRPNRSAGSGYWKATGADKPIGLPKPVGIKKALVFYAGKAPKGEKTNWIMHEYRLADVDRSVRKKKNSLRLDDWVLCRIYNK
Procedure, shortened: as §1

[1] = biological target: T5, GST-ANAC092(1-285) full length (Arabidopsis thaliana, UniProt Q9FKA0 1-285)
T5 sequence: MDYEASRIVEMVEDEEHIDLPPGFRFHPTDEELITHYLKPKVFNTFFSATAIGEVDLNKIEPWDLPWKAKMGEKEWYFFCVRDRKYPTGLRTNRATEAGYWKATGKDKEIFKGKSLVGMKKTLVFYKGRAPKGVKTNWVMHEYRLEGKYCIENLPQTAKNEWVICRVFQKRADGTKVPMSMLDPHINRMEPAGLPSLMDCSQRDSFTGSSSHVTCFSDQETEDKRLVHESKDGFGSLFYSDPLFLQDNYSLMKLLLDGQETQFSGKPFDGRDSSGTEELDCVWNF
Procedure, shortened: as §1

GST-NAP(1-166) = biological target: T6, GST-NAP(1-166) (Arabidopsis thaliana, UniProt O49255 1-166)
T6 sequence: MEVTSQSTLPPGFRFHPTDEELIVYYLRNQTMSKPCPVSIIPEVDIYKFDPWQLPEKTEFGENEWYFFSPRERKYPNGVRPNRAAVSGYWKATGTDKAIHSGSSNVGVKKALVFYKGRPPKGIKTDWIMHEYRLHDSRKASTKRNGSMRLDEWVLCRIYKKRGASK
Procedure, shortened: as §1

GST-NST2(1-184) = biological target: T7, GST-NST2(1-184) (Arabidopsis thaliana, UniProt Q9M274 1-184)
T7 sequence: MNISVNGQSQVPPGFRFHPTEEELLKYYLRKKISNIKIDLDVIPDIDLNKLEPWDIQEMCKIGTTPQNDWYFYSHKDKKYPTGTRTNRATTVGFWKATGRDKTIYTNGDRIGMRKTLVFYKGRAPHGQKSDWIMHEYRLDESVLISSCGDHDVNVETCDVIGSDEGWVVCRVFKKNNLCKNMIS
Procedure, shortened: as §1

GST-SND1(1-203) = biological target: T8, GST-SND1(1-203) (Arabidopsis thaliana, UniProt Q9LPI7 1-203)
T8 sequence: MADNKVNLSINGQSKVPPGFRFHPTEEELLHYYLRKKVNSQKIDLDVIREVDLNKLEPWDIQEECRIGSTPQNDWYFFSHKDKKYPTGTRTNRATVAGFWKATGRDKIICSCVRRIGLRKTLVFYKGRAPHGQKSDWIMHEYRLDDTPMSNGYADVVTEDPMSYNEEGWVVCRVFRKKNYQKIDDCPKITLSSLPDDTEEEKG
Procedure, shortened: as §1

GST-VND3 NAC domain = biological target: T9, GST-VND3 NAC domain (Arabidopsis thaliana, UniProt Q9FH59 12-162)
T9 sequence: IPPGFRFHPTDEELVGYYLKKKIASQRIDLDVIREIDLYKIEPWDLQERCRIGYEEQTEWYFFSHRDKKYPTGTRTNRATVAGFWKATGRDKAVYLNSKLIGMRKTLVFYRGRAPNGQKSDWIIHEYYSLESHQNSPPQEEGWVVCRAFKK
Procedure, shortened: as §1

GST-VND7 NAC domain = biological target: T10, GST-VND7 NAC domain (Arabidopsis thaliana, UniProt Q9C8W9 9-158)
T10 sequence: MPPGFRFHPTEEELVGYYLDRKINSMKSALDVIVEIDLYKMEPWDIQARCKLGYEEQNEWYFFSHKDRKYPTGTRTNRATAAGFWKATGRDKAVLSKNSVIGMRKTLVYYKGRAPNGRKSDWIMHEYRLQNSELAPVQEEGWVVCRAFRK
Procedure, shortened: as §1

GST-NTL8 NAC domain = biological target: T11, GST-NTL8 NAC domain (Arabidopsis thaliana, UniProt Q9XIN7 14-156)
T11 sequence: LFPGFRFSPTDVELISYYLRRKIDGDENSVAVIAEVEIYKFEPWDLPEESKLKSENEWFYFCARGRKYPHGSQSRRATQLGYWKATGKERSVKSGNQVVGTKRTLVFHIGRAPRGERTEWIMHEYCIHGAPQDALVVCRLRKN
Procedure, shortened: as §1

| Sequence | binding signal (GST-ANAC092(1-176)) | binding signal (GST-ANAC019 NAC domain) | binding signal (GST-ANAC055(1-171)) | binding signal (GST-ATAF1 NAC domain) | binding signal [1] | binding signal (GST-NAP(1-166)) | binding signal (GST-NST2(1-184)) | binding signal (GST-SND1(1-203)) | binding signal (GST-VND3 NAC domain) | binding signal (GST-VND7 NAC domain) | binding signal (GST-NTL8 NAC domain) |
| --- | --- | --- | --- | --- | --- | --- | --- | --- | --- | --- | --- |
| CTAACGTA | 0.323 E-score | 0.0668 E-score | 0.216 E-score | 0.29 E-score | 0.391 E-score | 0.173 E-score | 0.277 E-score | 0.426 E-score | 0.25 E-score | 0.165 E-score |  |
| GCGTGTGA | 0.374 E-score | 0.191 E-score | 0.23 E-score | 0.226 E-score | 0.419 E-score | 0.145 E-score | 0.189 E-score | 0.17 E-score | 0.14 E-score | 0.0819 E-score |  |
| ACACGTAT | 0.289 E-score | 0.406 E-score | 0.342 E-score | 0.312 E-score | 0.369 E-score | 0.387 E-score | 0.19 E-score | 0.139 E-score | 0.38 E-score | 0.381 E-score |  |
| ATACACGC | 0.39 E-score | 0.19 E-score | 0.185 E-score | 0.21 E-score | 0.423 E-score | 0.256 E-score | 0.167 E-score | 0.0978 E-score | 0.167 E-score | 0.0693 E-score |  |
| TCACGGCA | 0.398 E-score | 0.473 E-score | 0.438 E-score | 0.385 E-score | 0.429 E-score | 0.344 E-score | 0.177 E-score | 0.16 E-score | 0.45 E-score | 0.456 E-score |  |
| CACGCTTC | 0.37 E-score | 0.184 E-score | 0.165 E-score | 0.212 E-score | 0.437 E-score | 0.109 E-score | 0.188 E-score | 0.232 E-score | 0.111 E-score | 0.127 E-score |  |
| ATAACGTG | 0.446 E-score | 0.0978 E-score | 0.143 E-score | 0.142 E-score | 0.447 E-score | 0.165 E-score | 0.221 E-score | 0.299 E-score | 0.191 E-score | 0.109 E-score |  |
| AACGTACG | 0.297 E-score | 0.122 E-score | 0.207 E-score | 0.326 E-score | 0.403 E-score | 0.212 E-score | 0.184 E-score | 0.326 E-score | 0.308 E-score | 0.209 E-score |  |
| GTTACGCA | 0.338 E-score | 0.301 E-score | 0.189 E-score | 0.2 E-score | 0.363 E-score | 0.263 E-score | 0.219 E-score | 0.422 E-score | 0.317 E-score | 0.215 E-score |  |
| TACACGTA | 0.382 E-score | 0.286 E-score | 0.361 E-score | 0.322 E-score | 0.411 E-score | 0.386 E-score | 0.198 E-score | 0.251 E-score | 0.375 E-score | 0.406 E-score |  |
| AAATACGT | 0.196 E-score | 0.226 E-score | 0.244 E-score | 0.346 E-score | 0.35 E-score | 0.29 E-score | 0.209 E-score | 0.21 E-score | 0.408 E-score | 0.263 E-score | 0.101 E-score |
| TACGGCAA | 0.409 E-score | 0.409 E-score | 0.363 E-score | 0.381 E-score | 0.422 E-score | 0.362 E-score | 0.212 E-score | 0.381 E-score | 0.417 E-score | 0.419 E-score | 0.192 E-score |
| ACGGAACC | 0.361 E-score | 0.454 E-score | 0.446 E-score | 0.38 E-score | 0.4 E-score | 0.461 E-score | 0.12 E-score | 0.235 E-score | 0.382 E-score | 0.435 E-score | 0.172 E-score |
| ATGCCGTA | 0.373 E-score | 0.395 E-score | 0.355 E-score | 0.385 E-score | 0.41 E-score | 0.36 E-score | 0.117 E-score | 0.307 E-score | 0.412 E-score | 0.432 E-score | 0.0526 E-score |
| AGACGTAA | 0.425 E-score | 0.453 E-score | 0.389 E-score | 0.437 E-score | 0.424 E-score | 0.456 E-score | 0.282 E-score | 0.408 E-score | 0.42 E-score | 0.42 E-score | 0.139 E-score |
